Assay results: PubChem BioAssay (NCATS)
Inconclusive results are not listed. Values without a mark were called inactive. Calls follow the shape of the dose curve; as a rule, active = well fitted inhibition curve with a large enough effect; inconclusive = small, poorly fitted or top-dose-only effect; inactive = flat fitted curve, though single readings scatter.

Each compound was assayed on DFO2036 (assay: qHTS profiling for inhibitors of Plasmodium falciparum proliferation (AID 504749;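 also: 0% = DMSO vehicle and full inhibition = artemisinin control; nearly all actives have a fitted effect of over 60% in size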)). Details: P. falciparum in erythrocytes, SYBR Green DNA, 72 h; series mostly up to 12.8 µM; activity, negative = inhibition: at the top concentration.
From the text: NIH National Institute of Allergy and Infectious Diseases [NIAID] NIH Chemical Genomics Center [NCGC] MLPCN Grant: None Assay Provider: Xinzhuan Su, NIAID NCGC Assay Overview: Plasmodium falciparum is a virulent malarial parasite that kills 1-2 million people worldwide each year. Transmitted by mosquitoes, the sporozoite form of the parasite enters the blood stream to infect hepatocytes, where they become merozoites that infect red blood cells (erythrocytes). Within erythrocytes, merozoites begin a […] cycle of growth and division, after which the parasite is released to infect new red blood cells. Gametocytes, which form within erythrocytes as well, circulate in the bloodstream and are ingested by the mosquito, thereby completing the life cycle. To profile malarial isolates for differential chemical responses and to identify inhibitors of malarial growth, an assay that measures P. falciparum growth and replication within erythrocytes was employed. This assay uses a DNA binding fluorescent dye (SYBR Green) to detect parasite DNA following cell lysis. Because mature erythrocytes lack DNA, only Plasmodium-derived DNA is detected.
NCGC Assay Protocol Summary: The SYBR Green viability assay was adapted from a method described previously (Plouffe et al., 2008). For screening 3 ul culture medium was dispensed into 1536 well black clear bottom plates (Aurora Biotechnologies) using a Multidrop Combi (Thermo Fisher Scientific Inc.), 23 nL compounds in DMSO were added by a pin tool (Kalypsys), and 5 ul of erythrocytes infected with P. falciparum (0.3% parasitemia, 2.5% hematocrit final concentration) were added. The plates were incubated at 37 C in a humidified incubator in 5% CO2 for 72 h, and 2 ul lysis buffer (20 mM Tris HCl, 10 mM EDTA, 0.16% saponin, 1.6% triton X, 10X SYBR Green I supplied as 10,000X […] by Invitrogen) was added to each well. The plates were mixed for 25 sec with gentle shaking and incubated overnight at room temperature in the dark. The following morning, fluorescence intensity at 485(14) nm excitation and 535(25) nm emission wavelengths was measured on an EnVision (Perkin Elmer) plate reader. Plate reads were normalized relative to the control inhibitor (0.29 uM artemisinin) and vehicle (DMSO) wells present on each plate and then corrected by an algorithm using vehicle-only control plates at the beginning and end of the compound plate stack.

Row | Compound | activity, negative = inhibition
1 | CN1CCCC[C@@H]1CCN1c2ccccc2Sc2ccc(S(C)=O)cc21 (stereo not given in full) | -7.45% [at 28.7 µM]
2 | Cn1c(=O)c2c(ncn2C[C@@H](O)CO)n(C)c1=O | -1.81%
3 | CC[C@]1(C)CC(=O)NC1=O | 9.9% [at 28.7 µM]
4 | CC(=O)OCC1=C(C(=O)O)N2C(=O)[C@@H](NC(=O)CSc3ccncc3)[C@@H]2SC1 | -0.2% [at 28.7 µM]
5 | C[N+]1(C)CCC[C@@H](OC(=O)C(O)(c2ccccc2)c2ccccc2)C1 | -1.34%
6 | O=c1[nH]c(=O)n([C@@H]2C[C@H](O)[C@H](CO)O2)cc1I | 6.96%
7 | C/C=C\C(=O)N(CC)c1ccccc1C | -4.17%
8 | CCCN(CCC)C(=O)[C@@H](CCC(=O)O)NC(=O)c1ccccc1 | 9.03% [at 28.7 µM]
9 | CC(C)N1CCN(c2ccc(OC[C@@H]3CO[C@@](Cn4cncn4)(c4ccc(Cl)cc4Cl)O3)cc2)CC1 | 9.76%
10 | C[C@@H]1CCC[C@H](C)N1NC(=O)c1ccc(Cl)c(S(N)(=O)=O)c1 | 7.73%
11 | CC[C@H](NC(C)C)[C@H](O)c1ccc(O)c(O)c1 | 3.65% [at 28.7 µM]
12 | CN(C)[C@H]1C(=O)C(C(=O)NCN2CCCC2)=C(O)[C@]2(O)C(=O)C3=C(O)c4c(O)cccc4[C@@](C)(O)[C@H]3C[C@@H]12 | 4.36%
13 | CN(N=O)C(=O)N[C@H]1[C@@H](O)[C@H](O)[C@H](CO)O[C@@H]1O | 0.386%
14 | NS(=O)(=O)c1cc([C@@]2(O)NC(=O)c3ccccc32)ccc1Cl | 8.63%
15 | CCCN[C@@H](C)C(=O)Nc1c(C)csc1C(=O)OC | 1.24%
16 | CCN1C(=O)N[C@@H](c2ccccc2)C1=O | -1.52%
17 | CC1(C)S[C@@H]2[C@H](NC(=O)[C@H](C(=O)O)c3ccsc3)C(=O)N2[C@H]1C(=O)O | 8.03% [at 28.7 µM]
18 | CC(C)NC[C@H](O)c1cc(O)cc(O)c1 | 18.8% [at 28.7 µM]
19 | CN(C)CC/C=C1\c2ccccc2CSc2ccccc21 | -22.7%
20 | C[C@@H](CN(C)C)CN1c2ccccc2CCc2ccccc21 | -15.2%

Row | Compound | activity, negative = inhibition
21 | C[N+](C)(C)CC(O)CC(=O)O (stereo not given) | 11% [at 28.7 µM]
22 | C[C@H](NCCc1ccc(O)cc1)[C@@H](O)c1ccc(O)cc1 | 10.4% [at 28.7 µM]
23 | CO[C@]1(NC(=O)CSCC#N)C(=O)N2C(C(=O)O)=C(CSc3nnnn3C)CS[C@H]21 | 10.1% [at 28.7 µM]
24 | CC(=O)O[C@@H](C)C[N+](C)(C)C | 15.5%
25 | N[C@@H](CO)C(=O)NNCc1ccc(O)c(O)c1O | 20.3% [at 28.7 µM]
26 | COc1ccc(C[C@@H]2c3cc(OC)c(OC)cc3CC[N@+]2(C)CCC(=O)OCCCCCOC(=O)CC[N@@+]2(C)CCc3cc(OC)c(OC)cc3[C@H]2Cc2ccc(OC)c(OC)c2)cc1OC | 1.05%
27 | CC(=O)N(CC(O)CN(C(C)=O)c1c(I)c(C(=O)NC[C@@H](O)CO)c(I)c(C(=O)NC[C@@H](O)CO)c1I)c1c(I)c(C(=O)NC[C@@H](O)CO)c(I)c(C(=O)NC[C@@H](O)CO)c1I | -0.364%
28 | CN[C@@H]1[C@H](O[C@@H]2O[C@H](CO)[C@@H](N)[C@H](O)[C@@H]2O)O[C@H]2C[C@@H](N)[C@@H](O[C@H]3[C@@H](O)[C@H](O)[C@H](N)C[C@@H]3N)O[C@H]2[C@H]1O | 4.31%
29 | CN[C@@H](CC(C)C)C(=O)N[C@@H]1C(=O)N[C@H](CC(N)=O)C(=O)N[C@@H]2C(=O)N[C@H]3C(=O)N[C@H](C(=O)N[C@H](C(=O)O)c4cc(O)cc(O)c4-c4cc3ccc4O)[C@H](O)c3ccc(c(Cl)c3)Oc3cc2cc(c3O[C@H]2O[C@@H](CO)[C@@H](O)[C@@H](O)[C@@H]2O[C@@H]2C[C@](C)(N)[C@H](O)[C@H](C)O2)Oc2ccc(cc2Cl)[C@@H]1O | 8.55% [at 28.7 µM]
30 | CO/N=C(\C(=O)N[C@@H]1C(=O)N2C(C(=O)O)=C(COC(C)=O)CS[C@@H]12)c1csc(N)n1 | 0.0274% [at 28.7 µM]
31 | C[C@@H]1COc2c(N3CCN(C)CC3)c(F)cc3c(=O)c(C(=O)O)cn1c23 | 9.89% [at 28.7 µM]
32 | CC(=O)Nc1c(I)c(C(=O)N[C@H]2[C@@H](O)[C@H](O)[C@H](CO)O[C@@H]2O)c(I)c(N(C)C(C)=O)c1I | -0.806%
33 | CCn1cc(C(=O)O)c(=O)c2cc(F)c(N3CCN[C@@H](C)C3)c(F)c21 | -16.6% [at 28.7 µM]
34 | CCC[C@H]1C(=O)N2C(N(C)C)=Nc3ccc(C)cc3N2C1=O | 2.48%
35 | O=C(O)/C=C\c1ccc(Cn2ccnc2)cc1 | 7.39%
36 | COCCc1ccc(OC[C@H](O)CNC(C)C)cc1 | 13.7% [at 28.7 µM]
37 | CCN[C@@H]1C[C@H](C)S(=O)(=O)c2sc(S(N)(=O)=O)cc21 | 8.62% [at 28.7 µM]
38 | CC[C@@]12CCCN3CCc4c(n(c5ccccc45)C(=O)C1)[C@H]32 | -5.61%
39 | CC1(C)Oc2ccc(C#N)cc2[C@H](N2CCCC2=O)[C@H]1O | 5.76% [at 28.7 µM]
40 | C[n+]1ccccc1/C=N\O | 22.4%
